Experimental data taken from PubChem BioAssay AID1159580 (chemical genetic matrix, 2015).
Among all 5,500 compounds or so, about 2,000 (36%) were called active. Not shown: some 18% with an inconclusive outcome. Cut-off read from the data, not from the text of the source: active = normalized growth mostly below about 0.91 (no sharp cut-off); inconclusive = no clear call, values can overlap the other calls; inactive = mostly above about 0.92. The list shows a part of the results.

Test: chemical genetic growth profiling, strain panel (AID 1159580);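 note: tested at 20 µM; growth read once vehicle control cultures reached saturation at 30 °C; 1 = growth at the plate median or of vehicle wells; lower values mean less growth of the strain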
Settings: S. cerevisiae deletion strains, growth OD

Measured: normalized growth

O=C(O)C1CCCN(CCC=C(c2ccccc2)c2ccccc2)C1 (stereo not drawn)
inactive: locus YAL013W, strain DEP1, hits give low values 1.04 | locus YAL040C, strain CLN3, hits give low values 1.06 | locus YCL061C, strain MRC1 (second series), hits give low values 1.01 | locus YDR150W, strain NUM1, hits give low values 1.01 | locus YDR363W, strain ESC2, hits give low values 1.02 | locus YER002W, strain NOP16, hits give low values 1 | locus YGR078C, strain PAC10, hits give low values 1.02 | locus YGR229C, strain SMI1, hits give low values 1.04 | locus YMR263W, strain SAP30, hits give low values 1.01 | locus YMR307W, strain GAS1, hits give low values 1.01 | locus YNL153C, strain GIM3, hits give low values 1.08 | locus YNL175C, strain NOP13, hits give low values 0.999 | locus YNL197C, strain WHI3, hits give low values 1 | locus YNL224C, strain SQS1, hits give low values 0.997 | locus YNL322C, strain KRE1, hits give low values 1.05 | locus YOR083W, strain WHI5 (second series), hits give low values 1.04 | locus YPL055C, strain LGE1, hits give low values 1.03 | locus YPL241C, strain CIN2, hits give low values 1.01
